Experiments:
Assay in all cases: DAPPL (digital affinity profiling via proximity ligation, sequencing); 10 mM Tris-HCl pH 7.5, 50 mM NaCl, 1 mM DTT, 4% glycerol, room temperature, 30 min; GST-TFs on glutathione beads, 16-mer random dsDNA library, 0.1% formaldehyde crosslink after washing; high values mean tight binding
Conditions in all cases: protein: recombinant; tags: N-terminal GST; dsDNA, one strand shown
ERF = target: T1, ERF (Homo sapiens, UniProt P50548 1-548)
T1 sequence: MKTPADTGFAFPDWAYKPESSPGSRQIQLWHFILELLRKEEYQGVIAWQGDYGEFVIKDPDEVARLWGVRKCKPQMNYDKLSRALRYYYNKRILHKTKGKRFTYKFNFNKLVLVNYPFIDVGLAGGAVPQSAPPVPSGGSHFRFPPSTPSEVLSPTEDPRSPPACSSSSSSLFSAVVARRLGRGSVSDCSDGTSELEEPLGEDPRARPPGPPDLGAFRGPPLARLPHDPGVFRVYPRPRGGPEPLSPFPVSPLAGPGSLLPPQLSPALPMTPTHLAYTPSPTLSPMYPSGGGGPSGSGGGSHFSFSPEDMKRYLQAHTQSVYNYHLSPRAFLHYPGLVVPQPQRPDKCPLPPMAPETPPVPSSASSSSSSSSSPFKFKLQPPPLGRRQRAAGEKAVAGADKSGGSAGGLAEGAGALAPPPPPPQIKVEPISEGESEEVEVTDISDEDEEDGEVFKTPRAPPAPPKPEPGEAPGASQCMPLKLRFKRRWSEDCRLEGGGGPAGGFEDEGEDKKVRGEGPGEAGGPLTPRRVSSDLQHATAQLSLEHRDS
Procedure, shortened: (§1)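 Human transcription factors carrying a GST fusion were produced in yeast, bound to glutathione beads, tagged with DNA barcodes and pooled together with a tag-only sample. Each pool was held with 200 nmole of a random double-stranded 16-mer DNA library in Tris/NaCl/DTT/glycerol buffer for 30 min at room temperature, then washed, crosslinked in 0.1% formaldehyde, proximity-ligated with BsaI/T4 ligase (1 h, 37 °C), PCR-amplified and sequenced on an Illumina NextSeq500. Binding signal is the read frequency of each hexamer for a given factor divided by its frequency in the tag-only sample.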

ETV3L = target: T2, ETV3L (Homo sapiens, UniProt Q6ZN32 1-361)
T2 sequence: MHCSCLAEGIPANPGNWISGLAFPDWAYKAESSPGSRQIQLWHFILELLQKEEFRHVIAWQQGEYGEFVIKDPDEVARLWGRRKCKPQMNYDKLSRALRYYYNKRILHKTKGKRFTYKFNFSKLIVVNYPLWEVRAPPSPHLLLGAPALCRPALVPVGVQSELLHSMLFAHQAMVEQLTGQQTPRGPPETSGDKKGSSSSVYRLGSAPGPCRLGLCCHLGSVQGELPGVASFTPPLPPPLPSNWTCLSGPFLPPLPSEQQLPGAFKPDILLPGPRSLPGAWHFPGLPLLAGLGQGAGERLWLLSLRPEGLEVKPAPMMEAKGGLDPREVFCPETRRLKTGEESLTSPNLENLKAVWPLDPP
Procedure, shortened: as §1

ETS2 = target: T3, ETS2 (Homo sapiens, UniProt P15036 1-469)
T3 sequence: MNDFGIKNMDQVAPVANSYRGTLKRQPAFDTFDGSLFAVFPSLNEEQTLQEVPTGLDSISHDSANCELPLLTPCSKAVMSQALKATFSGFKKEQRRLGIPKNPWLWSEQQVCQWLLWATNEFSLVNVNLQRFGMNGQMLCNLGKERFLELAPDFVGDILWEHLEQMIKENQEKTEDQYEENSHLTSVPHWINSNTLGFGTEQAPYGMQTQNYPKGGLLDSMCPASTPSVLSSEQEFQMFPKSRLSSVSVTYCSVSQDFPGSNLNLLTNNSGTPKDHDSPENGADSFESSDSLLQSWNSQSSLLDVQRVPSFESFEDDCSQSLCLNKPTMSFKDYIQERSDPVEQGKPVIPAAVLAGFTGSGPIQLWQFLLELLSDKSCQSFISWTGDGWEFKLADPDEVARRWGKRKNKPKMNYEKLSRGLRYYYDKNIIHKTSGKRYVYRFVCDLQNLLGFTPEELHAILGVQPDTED
Procedure, shortened: as §1

SPDEF = target: T4, SPDEF (Homo sapiens, UniProt O95238 1-335)
T4 sequence: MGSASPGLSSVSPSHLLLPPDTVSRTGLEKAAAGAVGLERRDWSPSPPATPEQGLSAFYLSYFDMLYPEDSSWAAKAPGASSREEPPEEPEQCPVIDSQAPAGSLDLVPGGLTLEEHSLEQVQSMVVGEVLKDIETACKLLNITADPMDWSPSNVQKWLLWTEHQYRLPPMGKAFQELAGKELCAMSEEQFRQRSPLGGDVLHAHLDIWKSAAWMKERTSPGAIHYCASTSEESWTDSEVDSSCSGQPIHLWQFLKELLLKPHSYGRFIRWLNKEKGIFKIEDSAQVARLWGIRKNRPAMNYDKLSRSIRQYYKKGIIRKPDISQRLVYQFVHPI
Procedure, shortened: as §1

ETV7 = target: T5, ETV7 (Homo sapiens, UniProt Q9Y603 1-341)
T5 sequence: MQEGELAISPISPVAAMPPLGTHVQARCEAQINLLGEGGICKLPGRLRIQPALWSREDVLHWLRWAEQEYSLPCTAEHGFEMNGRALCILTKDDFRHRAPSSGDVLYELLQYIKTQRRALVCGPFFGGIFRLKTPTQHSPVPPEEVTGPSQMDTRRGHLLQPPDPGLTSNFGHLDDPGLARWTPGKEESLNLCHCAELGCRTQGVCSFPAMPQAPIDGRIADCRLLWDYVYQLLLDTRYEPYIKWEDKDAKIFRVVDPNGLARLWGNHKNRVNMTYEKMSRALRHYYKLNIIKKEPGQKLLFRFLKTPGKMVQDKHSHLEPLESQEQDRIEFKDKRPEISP
Procedure, shortened: as §1

ELF5 = target: T6, ELF5 (Homo sapiens, UniProt Q9UKW6-2 1-255)
T6 sequence: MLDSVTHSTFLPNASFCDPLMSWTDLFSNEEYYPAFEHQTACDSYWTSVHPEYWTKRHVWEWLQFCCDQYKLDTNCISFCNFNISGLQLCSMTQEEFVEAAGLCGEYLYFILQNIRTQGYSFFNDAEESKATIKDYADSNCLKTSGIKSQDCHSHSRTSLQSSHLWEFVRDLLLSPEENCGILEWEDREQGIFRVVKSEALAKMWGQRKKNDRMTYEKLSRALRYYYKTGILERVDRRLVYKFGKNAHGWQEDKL
Procedure, shortened: as §1

ETV3 = target: T7, ETV3 (Homo sapiens, UniProt P41162-2 1-143)
T7 sequence: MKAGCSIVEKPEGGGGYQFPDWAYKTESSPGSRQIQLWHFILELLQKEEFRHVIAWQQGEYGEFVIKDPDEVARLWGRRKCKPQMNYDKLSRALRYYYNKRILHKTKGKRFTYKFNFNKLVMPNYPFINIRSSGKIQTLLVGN
Procedure, shortened: as §1

ETV6 = ETV6 (Homo sapiens, UniProt P41212 1-452)
Chain of ETV6 (P41212 whole entry): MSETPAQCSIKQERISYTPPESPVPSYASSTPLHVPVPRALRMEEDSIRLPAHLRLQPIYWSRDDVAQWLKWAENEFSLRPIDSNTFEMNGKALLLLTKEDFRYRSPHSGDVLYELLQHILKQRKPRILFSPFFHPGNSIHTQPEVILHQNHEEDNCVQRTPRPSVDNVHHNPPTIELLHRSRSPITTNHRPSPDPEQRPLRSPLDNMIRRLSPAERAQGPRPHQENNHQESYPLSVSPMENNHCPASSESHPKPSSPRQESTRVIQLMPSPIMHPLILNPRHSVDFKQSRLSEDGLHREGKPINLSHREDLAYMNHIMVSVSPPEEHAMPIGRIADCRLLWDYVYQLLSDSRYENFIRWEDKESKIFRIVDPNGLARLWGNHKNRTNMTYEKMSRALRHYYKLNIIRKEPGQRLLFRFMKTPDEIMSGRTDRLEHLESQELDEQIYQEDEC
Procedure, shortened: as §1

Sequence | binding signal (ERF) | binding signal (ETV3L) | binding signal (ETS2) | binding signal (SPDEF) | binding signal (ETV7) | binding signal (ELF5) | binding signal (ETV3) | binding signal (ETV6)
CATTAC | 1.09 fold enrichment (6-mer frequency, TF over GST control) | 1.14 fold enrichment (6-mer frequency, TF over GST control) | 1.23 fold enrichment (6-mer frequency, TF over GST control) | 1.14 fold enrichment (6-mer frequency, TF over GST control) | 1.03 fold enrichment (6-mer frequency, TF over GST control) | 1.1 fold enrichment (6-mer frequency, TF over GST control) | 1.13 fold enrichment (6-mer frequency, TF over GST control) | 1.11 fold enrichment (6-mer frequency, TF over GST control)
AAGCTC | 1.2 fold enrichment (6-mer frequency, TF over GST control) | 1.2 fold enrichment (6-mer frequency, TF over GST control) | 1.13 fold enrichment (6-mer frequency, TF over GST control) | 1.06 fold enrichment (6-mer frequency, TF over GST control) | 1.08 fold enrichment (6-mer frequency, TF over GST control) | 1.07 fold enrichment (6-mer frequency, TF over GST control) | 1.18 fold enrichment (6-mer frequency, TF over GST control) | 1.23 fold enrichment (6-mer frequency, TF over GST control)
CCTATT | 1.6 fold enrichment (6-mer frequency, TF over GST control) | 1.64 fold enrichment (6-mer frequency, TF over GST control) | 1.49 fold enrichment (6-mer frequency, TF over GST control) | 1.51 fold enrichment (6-mer frequency, TF over GST control) | 1.52 fold enrichment (6-mer frequency, TF over GST control) | 1.53 fold enrichment (6-mer frequency, TF over GST control) | 1.52 fold enrichment (6-mer frequency, TF over GST control) | 1.59 fold enrichment (6-mer frequency, TF over GST control)
TTTCCT | 2.28 fold enrichment (6-mer frequency, TF over GST control) | 2.43 fold enrichment (6-mer frequency, TF over GST control) | 2.44 fold enrichment (6-mer frequency, TF over GST control) | 2.34 fold enrichment (6-mer frequency, TF over GST control) | 2.31 fold enrichment (6-mer frequency, TF over GST control) | 4.16 fold enrichment (6-mer frequency, TF over GST control) | 2.73 fold enrichment (6-mer frequency, TF over GST control) | 2.86 fold enrichment (6-mer frequency, TF over GST control)
CAAGTA | 1.14 fold enrichment (6-mer frequency, TF over GST control) | 1.09 fold enrichment (6-mer frequency, TF over GST control) | 1.05 fold enrichment (6-mer frequency, TF over GST control) | 1.08 fold enrichment (6-mer frequency, TF over GST control) | 1.11 fold enrichment (6-mer frequency, TF over GST control) | 1.06 fold enrichment (6-mer frequency, TF over GST control) | 1.11 fold enrichment (6-mer frequency, TF over GST control) | 1.14 fold enrichment (6-mer frequency, TF over GST control)
TGGTGT | 1.19 fold enrichment (6-mer frequency, TF over GST control) | 1.25 fold enrichment (6-mer frequency, TF over GST control) | 1.32 fold enrichment (6-mer frequency, TF over GST control) | 1.23 fold enrichment (6-mer frequency, TF over GST control) | 1.08 fold enrichment (6-mer frequency, TF over GST control) | 1.14 fold enrichment (6-mer frequency, TF over GST control) | 1.25 fold enrichment (6-mer frequency, TF over GST control) | 1.31 fold enrichment (6-mer frequency, TF over GST control)
TTTGGA | 1.2 fold enrichment (6-mer frequency, TF over GST control) | 1.21 fold enrichment (6-mer frequency, TF over GST control) | 1.19 fold enrichment (6-mer frequency, TF over GST control) | 1.23 fold enrichment (6-mer frequency, TF over GST control) | 1.3 fold enrichment (6-mer frequency, TF over GST control) | 1.15 fold enrichment (6-mer frequency, TF over GST control) | 1.19 fold enrichment (6-mer frequency, TF over GST control) | 1.15 fold enrichment (6-mer frequency, TF over GST control)
TGCATG | 1.06 fold enrichment (6-mer frequency, TF over GST control) | 1.27 fold enrichment (6-mer frequency, TF over GST control) | 1.06 fold enrichment (6-mer frequency, TF over GST control) | 1.06 fold enrichment (6-mer frequency, TF over GST control) | 1.06 fold enrichment (6-mer frequency, TF over GST control) | 1.01 fold enrichment (6-mer frequency, TF over GST control) | 1.1 fold enrichment (6-mer frequency, TF over GST control) | 1.08 fold enrichment (6-mer frequency, TF over GST control)
AAGCGG | 1.08 fold enrichment (6-mer frequency, TF over GST control) | 1.17 fold enrichment (6-mer frequency, TF over GST control) | 1.13 fold enrichment (6-mer frequency, TF over GST control) | 1.08 fold enrichment (6-mer frequency, TF over GST control) | 1.16 fold enrichment (6-mer frequency, TF over GST control) | 1.13 fold enrichment (6-mer frequency, TF over GST control) | 1.15 fold enrichment (6-mer frequency, TF over GST control) | 1.23 fold enrichment (6-mer frequency, TF over GST control)
CCCTCT | 1.41 fold enrichment (6-mer frequency, TF over GST control) | 1.3 fold enrichment (6-mer frequency, TF over GST control) | 1.36 fold enrichment (6-mer frequency, TF over GST control) | 1.17 fold enrichment (6-mer frequency, TF over GST control) | 1.27 fold enrichment (6-mer frequency, TF over GST control) | 1.29 fold enrichment (6-mer frequency, TF over GST control) | 1.4 fold enrichment (6-mer frequency, TF over GST control) | 1.31 fold enrichment (6-mer frequency, TF over GST control)
CTTTCA | 1.44 fold enrichment (6-mer frequency, TF over GST control) | 1.38 fold enrichment (6-mer frequency, TF over GST control) | 1.31 fold enrichment (6-mer frequency, TF over GST control) | 1.26 fold enrichment (6-mer frequency, TF over GST control) | 1.33 fold enrichment (6-mer frequency, TF over GST control) | 1.4 fold enrichment (6-mer frequency, TF over GST control) | 1.39 fold enrichment (6-mer frequency, TF over GST control) | 1.24 fold enrichment (6-mer frequency, TF over GST control)
TACAAA | 1.1 fold enrichment (6-mer frequency, TF over GST control) | 1.03 fold enrichment (6-mer frequency, TF over GST control) | 1.17 fold enrichment (6-mer frequency, TF over GST control) | 1.14 fold enrichment (6-mer frequency, TF over GST control) | 1.11 fold enrichment (6-mer frequency, TF over GST control) | 1.13 fold enrichment (6-mer frequency, TF over GST control) | 1.08 fold enrichment (6-mer frequency, TF over GST control) | 1.16 fold enrichment (6-mer frequency, TF over GST control)
TTTGTC | 1.23 fold enrichment (6-mer frequency, TF over GST control) | 1.32 fold enrichment (6-mer frequency, TF over GST control) | 1.24 fold enrichment (6-mer frequency, TF over GST control) | 1.14 fold enrichment (6-mer frequency, TF over GST control) | 1.35 fold enrichment (6-mer frequency, TF over GST control) | 1.22 fold enrichment (6-mer frequency, TF over GST control) | 1.29 fold enrichment (6-mer frequency, TF over GST control) | 1.17 fold enrichment (6-mer frequency, TF over GST control)
ACAAGC | 1.15 fold enrichment (6-mer frequency, TF over GST control) | 1.11 fold enrichment (6-mer frequency, TF over GST control) | 1.18 fold enrichment (6-mer frequency, TF over GST control) | 1 fold enrichment (6-mer frequency, TF over GST control) | 1.01 fold enrichment (6-mer frequency, TF over GST control) | 1.02 fold enrichment (6-mer frequency, TF over GST control) | 1.13 fold enrichment (6-mer frequency, TF over GST control) | 1.09 fold enrichment (6-mer frequency, TF over GST control)
ACCGTC | 1.25 fold enrichment (6-mer frequency, TF over GST control) | 1.23 fold enrichment (6-mer frequency, TF over GST control) | 1.28 fold enrichment (6-mer frequency, TF over GST control) | 1.35 fold enrichment (6-mer frequency, TF over GST control) | 1.09 fold enrichment (6-mer frequency, TF over GST control) | 1.08 fold enrichment (6-mer frequency, TF over GST control) | 1.2 fold enrichment (6-mer frequency, TF over GST control) | 1.21 fold enrichment (6-mer frequency, TF over GST control)
